Compounds with a hit are over-represented: about 2.1% of the library has one in this group of screens.
aSyn UTR inh = MLPCN primary screen, SNCA 5' untranslated region | alpha-synuclein 5'UTR reporter, inhibitor activity | inhibition, % (tested at 7.5 µM) | 300,000 compounds, 0.82% hits; in the data active means inhibition above about 60%;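 further: H4 neuroglioblastoma cells stably carrying SNCA 5'UTR luciferase fusion; 0% = DMSO wells and 100% = positive control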
KLF5 inh = KLF5 expression inhibitors, primary screen, DLD-1 cells, luminescence. DLD-1 KLF5 promoter-luciferase reporter. inhibition, % at 5 µM. 290,000 compounds, 0.23% hits. AID 1700, 2009;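 active means inhibition above a per-plate limit of that plate's mean compound inhibition plus 3 SD, cut at about 60% in these data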;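 further: 0% = DMSO wells and 100% = LY294002 at 200 µM; higher means less KLF5 promoter-driven luciferase light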
HIF act = HIF pathway transcriptional activators, primary screen, cell-based, U2OS HRE-luciferase, luminescence | U2OS HRE-luciferase reporter; normalized: DMSO 0%, desferrioxamine 100% | activation, % at 7.5 µM (by protocol) | 300,000 compounds, 0.32% hits | AID 1910, 2009;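 active means mean activation of at least 10% of the iron chelator positive control signal, with at least half of replicates also reaching 10%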
Platelet DG rel = inhibitors of platelet dense granule secretion, primary screen, cell-based, MLPCN, human platelets; inhibition, %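 (compounds screened at 7.5 µM in platelet-rich plasma)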; AID 1663, 2009; human platelet-rich plasma, SFLLRN dense granule ATP release, luminescence; 300,000 compounds, 0.22% hits;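 active means mean replicate score, as percent of positive control, at or above 50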
Wee1 degr inh = Wee1 degradation inhibitors, primary screen, cell-based, HeLa, Wee1K328M-luciferase, luminescence; Wee1-like protein kinase (Homo sapiens), P30291; reporter increase, % at 5 µM; HeLa Luc-Wee1K328M stability; 100% = proteasome inhibitor MG132 effect; 220,000 compounds, 1.2% hits;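 active means activation above the mean of all tested compounds plus 3 SD, set per screening run, cut at about 8.8% in these data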;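 further: cells exposed to compound for 20 h before luminescence read; 0% = DMSO alone and 100% = MG132 at 30 µM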
Target sequence (P30291 whole entry K328M): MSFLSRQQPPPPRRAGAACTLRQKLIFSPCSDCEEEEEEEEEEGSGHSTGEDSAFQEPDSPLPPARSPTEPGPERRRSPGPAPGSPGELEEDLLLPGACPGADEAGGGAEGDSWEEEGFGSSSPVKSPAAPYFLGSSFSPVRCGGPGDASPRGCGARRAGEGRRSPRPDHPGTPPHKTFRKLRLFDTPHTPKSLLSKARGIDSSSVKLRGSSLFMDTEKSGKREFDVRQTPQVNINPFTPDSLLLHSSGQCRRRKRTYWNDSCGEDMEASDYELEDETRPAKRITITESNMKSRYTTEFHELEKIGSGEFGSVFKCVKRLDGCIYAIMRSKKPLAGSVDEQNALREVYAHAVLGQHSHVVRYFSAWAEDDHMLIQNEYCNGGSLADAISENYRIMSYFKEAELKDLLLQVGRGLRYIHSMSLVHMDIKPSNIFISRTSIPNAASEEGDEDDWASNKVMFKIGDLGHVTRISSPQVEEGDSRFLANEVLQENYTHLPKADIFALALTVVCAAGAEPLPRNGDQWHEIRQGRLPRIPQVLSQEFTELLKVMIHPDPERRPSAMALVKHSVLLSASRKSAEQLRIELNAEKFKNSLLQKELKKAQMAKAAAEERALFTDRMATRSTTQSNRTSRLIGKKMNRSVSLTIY
* marks the source's active call; other numbers are inactive results; ? = inconclusive; / = no result shown.

SMILES	aSyn UTR inh	KLF5 inh	HIF act	Platelet DG rel	Wee1 degr inh
O=C(Nc1nc2ccc(S(=O)(=O)N3CCOCC3)cc2s1)c1cccs1	-15.2	1.0	0.4	2.9	10.2*
O=C(Nc1ccccn1)c1cc(-c2cccnc2)nc2ccc(Br)cc12	62.1*	-9.6	-0.7	0.3	1.3
CCOc1cc(CNCCc2ccc(S(N)(=O)=O)cc2)ccc1OCC(=O)NC1CCCCC1	7.6	-13.1	-0.3	-3.1	3.9
Fc1ccc(-c2n[nH]c(=S)n2-c2ccc3c(c2)OCCO3)cc1	-5.8	4.8	-0.1	4.7	9.1*
COc1cccc(COC(=O)CCNC(=O)c2ccc(Cl)cc2)c1OC	-0.2	/	-0.3	3.3	/
CC1CC(=O)N(CC(=O)Nc2ccccc2F)c2ccccc2S1(=O)=O (centres undefined)	16.4	-3.1	-0.1	-22.8	/
N#C/C(=C\c1ccc[nH]1)C(=O)N1CCCCC1	-17.8	-24.2	-0.2	3.7	-0.7
Cc1cccc(C)c1NC(=O)c1cnccn1	-10.2	-28.7	0.3	3.8	/
CCc1c(C(=O)NC2CCCc3ccccc32)[nH]c(C)c1C(C)=O (centres undefined)	64.2*	25.1	0.5	3.6	/
CCCCC1CCC(c2nc(-c3ccccn3)no2)CC1 (centres undefined)	96.6*	-16.3	-2.0	-1.4	1.5
CCC(C)NS(=O)(=O)c1ccc(OCC(=O)NCc2ccccn2)cc1 (centres undefined)	17.4	-20.3	-0.1	-1.3	2.5
CC(NC(=O)C(=O)N1CCCCC1)C(c1cccs1)N1CCN(c2ccccc2)CC1 (centres undefined)	2.8	-7.7	-0.6	0.6	/
Oc1ccc2ccccc2c1/C=N/Nc1ccccc1	-41.8	-20.7	-0.6	7.3	-0.2
O=Cc1[nH]c2ccccc2c1N(C(=O)CCl)c1ccc([N+](=O)[O-])cc1	84.2*	-7.1	0.9	2.5	-1.1
O=C(NCc1cccs1)C(=O)c1cn(CC(=O)N2CCOCC2)c2ccccc12	0.3	-12.5	-0.3	-2.4	1.7
COc1cc(/C=C(/C#N)c2nc3ccccc3[nH]2)ccc1OCC(=O)Nc1ccccc1C	/	-2.5	/	/	-0.1
O=S(=O)(Nc1ccccc1)c1cccc2nonc12	-3.0	-42.7	-0.1	12.7	/
Cc1coc2c1C(=O)C(=O)c1c-2ccc2c1CCCC2(C)C	63.0*	-14.3	0.4	-1.3	4.2
CC1CCc2nc(NC(=O)C3CCCO3)sc2C1 (centres undefined)	10.9	-109.4	0.0	-3.7	9.7*
Cc1c(CCC(=O)NCC(=O)NCC(=O)O)c(=O)oc2cc3oc4c(c3cc12)CCCC4	-3.3	2.6	-1.5	-2.6	/
COc1ccc(CC(NC(C)=O)C(=O)NC2CCN(C(=O)c3cccc(Cl)c3)CC2)cc1OC (centres undefined)	13.1	0.1	127.3*	-3.3	/
O=C(/C=C/c1cccs1)NC(=S)NNC(=O)c1ccccc1O	103.0*	1.8	0.9	3.6	-2.1
COc1ccc(-c2nsc3c(N4CCCCC4)ncnc23)cc1	85.4*	-24.4	-5.4	17.7	-2.1
COc1ccc(CN2CCN(c3ncnc4scc(-c5ccc(F)cc5)c34)CC2)cc1	-4.7	-25.6	0.6	4.9	/
Cc1cc([N+](=O)[O-])nn1Cc1ccc(C(=O)N/N=C/c2ccc(O)cc2O)cc1	29.1	47.3	21.1*	-7.5	2.6
SMILES	aSyn UTR inh	KLF5 inh	HIF act	Platelet DG rel	Wee1 degr inh
O=C(NNC(=S)Nc1ccccc1)Nc1ccccc1	-92.1	-111.8	3.6	-4.9	8.0
CN(C)CCCN(C(=O)CCc1ccccc1)c1nc2ccc(F)cc2s1	-70.3	-14.4	0.6	-14.9	2.3
COc1ccc2oc(=O)c(C(=O)N3CCN(C(=O)c4ccco4)CC3)cc2c1	-6.3	-27.4	0.4	0.0	/
Cn1c(Cl)c(/C=N/OC(=O)c2ccccc2Cl)c2ccccc21	-21.4	0.5	0.4	-4.5	0.7
Cc1ncc(CO)c(CNc2ccc(-c3nc4ccccc4[nH]3)cc2)c1O	-14.4	-91.2	-28.5	0.6	/
O=C(C1CCC(C(=O)N2CCc3ccccc32)CC1)N1CCc2ccccc21 (centres undefined)	10.9	-32.0	-0.4	-4.5	-2.8
Cc1ccc2nc(N(CCCN(C)C)C(=O)c3ccc(S(=O)(=O)N4CCc5ccccc5C4)cc3)sc2c1	87.8*	-16.2	-2.6	30.9	/
COc1cc(-c2nnc(COC(=O)c3c4c(nc5ccccc35)CCCC4)o2)cc(OC)c1OC	/	26.7	/	/	10.0*
O=C1NC(c2cccs2)Nc2sc3c(c21)CCCC3 (centres undefined)	-131.2	-23.4	1.2	-49.2	8.9*
CCCOc1ccc(/C(O)=C2/C(=O)C(=O)N(CCCn3ccnc3)C2c2ccco2)cc1 (centres undefined)	-68.4	-47.9	1.2	-0.2	4.3
CCCc1cc(=O)oc2cc(C)cc(OCC(=O)Nc3cccnc3)c12	-2.3	-11.9	-0.1	-6.3	/
CCOC(=O)C(C)Oc1cccc2c(=O)n(CC(=O)NCc3ccc(F)cc3)ccc12 (centres undefined)	68.2*	34.3	0.5	-26.3	1.3
COc1cccc(/C=N/Nc2ncnc3scc(-c4ccccc4)c23)c1O	?	79.8*	104.8*	-18.4	1.0
CSc1nc(Oc2ccc3ccccc3c2)c2sccc2n1	82.3*	-4.5	0.4	-2.9	-2.8
Cc1nc(N2CCc3ccccc3C2)[nH]c(=O)c1Cc1ccccc1	-28.1	-13.8	-0.1	-1.4	-0.6
COc1nccc(C(F)(F)F)c1C(=O)NC(=O)Nc1ccccc1	21.3	-2.7	139.6*	23.1	2.6
Oc1cc2c(cc1CN1CCc3ccccc3C1)OCO2	13.9	-18.6	0.8	8.9	/
O=C(OCCCCN1C(=O)c2ccccc2C1=O)c1ccc(S(=O)(=O)N2CCCC2)cc1	22.3	6.5	-0.1	58.0*	0.6
O=S1(=O)CCOCCCN1Cc1ccccc1Br	-9.8	-9.2	0.4	7.9	/
CC(=O)OCCCN1C(=O)c2cccc3cc(Br)cc(c23)C1=O	13.6	-3.2	-0.8	12.8	/
Cc1cc(C)c2nc(NCCCNC(=S)NCCCN(C)C)c(C#N)cc2c1	96.4*	-24.0	-7.4	9.9	-3.7
O=C(O)CCC(=O)c1ccc2c(c1)CCCC2	12.7	-19.4	-0.3	-3.2	15.0*
CN(Cc1cccs1)C(=O)COC(=O)CNC(N)=O	7.2	-23.1	-0.5	2.8	5.4
COc1cccc(C(=O)/C=C/Nc2cccc(O)c2)c1	-86.7	3.4	1.3	67.6*	-2.3
COc1ccc(CNc2ccc(C(=O)O)cc2)cc1	-15.9	-32.5	-0.1	-1.9	0.1
